PubChem BioAssay (EPA / NIEHS)
Inconclusive results are not listed. Calls of active or inactive are those of the source. Rule for the calls: active = hit-call score of the fitted dose curve at least 0.9, where 1 is the maximum; inconclusive = response in the unintended direction; inactive = score below 0.9.

The compounds below were run against Ratio of Nucleoli Translocation and Cytoplasm, AR (gene 367) (UniProt P10275) (assay: UPITT_HCI_U2OS_AR_TIF2_Nucleoli_Cytoplasm_Ratio_Antagonist: University of Pittsburgh U2OS Androgen Receptor-Transcriptional Intermediary Factor 2 (AR-TIF2) Antagonism High Content Imaging Assay for Ratio of Nucleoli Translocation and Cytoplasm (AID 2283999);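 note: antagonists lower the DHT-driven ratio of nucleolar to cytoplasmic red signal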).
Excerpt: UPITT_AR_TIF2_PPIB is a cell-based, high-content imaging assay that uses U2OS, a human osteosarcoma cell line, expressing a human androgen receptor fused to red fluorescent protein and the coactivator TIF2 fused to green fluorescent protein. UPITT_HCI_U2OS_AR_TIF2_Nucleoli_Cytoplasm_Ratio_Antagonist is one of four assay components measured from the UPITT_AR_TIF2_PPIB assay. It is designed to make measurements of the ratio of red fluorescence localized in the nucleolar region of the cell nucleus to red fluorescence localized in the cytoplasm as detected with high-content fluorescent imaging.Data from the assay component UPITT_HCI_U2OS_AR_TIF2_Nucleoli_Cytoplasm_Ratio_Antagonist was analyzed into 1 assay endpoint. This assay endpoint, UPITT_HCI_U2OS_AR_TIF2_Nucleoli_Cytoplasm_Ratio_Antagonist, was analyzed in the positive analysis fitting direction relative to DHT as the baseline of activity. Using a type of binding reporter, measures of receptor for loss-of-signal activity can be used to understand the binding at the pathway-level as it relates to the gene AR.
Daughter plates containing 2 uL of 10 mM compounds in DMSO were prepared and replicated from the 384-well Library of Pharmacologically Active Compounds (LOPAC) master plates using the Bravo outfitted with a 384-well transfer head. Aluminum adhesive plate seals were applied with an Abgene Seal-IT 100 (Rochester, NY) plate sealer, and the plates were stored at -20 C in a Matrical MatriMinistore (Spokane, WA) automated compound storage and retrieval system. For screening, LOPAC daughter plates were withdrawn from -20C storage, thawed to ambient temperature, centrifuged 1-2 min at 50 g, and the plate seals were removed before the transfer of 98 uL of serum-free tissue culture medium (SFM) into wells using the BioTek Microflo liquid handler (BioTek, Winooski, VT) to generate a 200 uM intermediate stock concentration of library compounds (2.0% DMSO). The diluted compounds were mixed by repeated aspiration and dispensation using a 384-well P30 dispensing head on the Evolution P3 (EP3) liquid handling platform (PerkinElmer, Waltham, MA) and then 5 uL of diluted compounds was transferred to the wells of assay plates. In the LOPAC screen, compounds were individually tested at a final concentration of 20 uM (0.2% DMSO). After the diluted compounds had been transferred from the daughter plates to the primary HCS assay plates, aluminum adhesive plate seals were applied and the diluted daughter plates were stored frozen at -20C. To confirm active compounds identified in the primary screen, we withdrew the LOPAC daughter plates containing the 200 uM intermediate concentration of library compounds (2.0% DMSO) from -20C storage, thawed them to ambient temperature, centrifuged them for 1-2 min at 50 g, and removed the plate seals. A work list was generated to direct the Multiprobe Janus liquid handling platform (PerkinElmer) to cherry pick 75 uL from the wells of the diluted daughter plates that were flagged active in the primary screen and to reformat these into a 384-well plate hit confirmation daughter plate. Five microliters of primary HCS active compounds was then transferred into triplicate wells of assay plates using a 384-well P30 dispensing head on the Evolution P3 (EP3) liquid handling platform (PerkinElmer). […] Daughter plates containing 2 uL of the serially diluted compounds in DMSO were prepared and replicated from the 384-well serial dilution master plates using the Bravo outfitted with a 384-well transfer head. Aluminum adhesive plate seals were applied and plates were stored at -20C. For testing in the bioassays, daughter plates were withdrawn from -20C storage, thawed to ambient temperature, centrifuged for 1-2 min at 50 g, and the plate seals were removed before the transfer of 38 uL of SFM into wells using the BioTek Microflo liquid handler (BioTek) to generate an intermediate stock concentration of library compounds ranging from 1.95 to 500 uM (5.0% DMSO). […]

Ratio of Nucleoli Translocation and Cytoplasm, AR (gene 367), sequence (P10275 whole entry, looked up, the tested form may be a part): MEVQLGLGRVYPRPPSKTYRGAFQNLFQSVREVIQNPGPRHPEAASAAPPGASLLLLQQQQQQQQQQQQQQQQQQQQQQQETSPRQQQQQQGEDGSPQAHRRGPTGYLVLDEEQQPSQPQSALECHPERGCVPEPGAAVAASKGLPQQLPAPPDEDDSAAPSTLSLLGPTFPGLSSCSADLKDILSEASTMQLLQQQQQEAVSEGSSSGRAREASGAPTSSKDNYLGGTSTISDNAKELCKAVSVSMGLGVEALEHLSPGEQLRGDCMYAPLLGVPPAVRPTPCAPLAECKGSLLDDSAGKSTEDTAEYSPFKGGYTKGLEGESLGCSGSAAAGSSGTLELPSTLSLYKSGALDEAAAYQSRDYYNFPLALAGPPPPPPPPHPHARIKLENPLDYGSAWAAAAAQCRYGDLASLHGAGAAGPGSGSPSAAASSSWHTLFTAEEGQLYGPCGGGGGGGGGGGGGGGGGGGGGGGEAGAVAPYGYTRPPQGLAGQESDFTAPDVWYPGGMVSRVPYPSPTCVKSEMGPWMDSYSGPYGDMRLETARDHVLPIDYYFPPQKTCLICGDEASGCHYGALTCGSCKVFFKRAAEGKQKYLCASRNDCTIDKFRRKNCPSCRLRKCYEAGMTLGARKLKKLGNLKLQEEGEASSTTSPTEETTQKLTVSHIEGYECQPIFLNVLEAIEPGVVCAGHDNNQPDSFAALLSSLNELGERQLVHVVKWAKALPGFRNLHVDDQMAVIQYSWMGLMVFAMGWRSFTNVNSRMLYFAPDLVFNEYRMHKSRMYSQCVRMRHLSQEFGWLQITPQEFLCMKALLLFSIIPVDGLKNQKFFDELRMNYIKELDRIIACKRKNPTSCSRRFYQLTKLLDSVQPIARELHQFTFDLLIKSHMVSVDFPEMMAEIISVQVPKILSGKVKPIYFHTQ

outcome, inactive:
C=CCCCCCCCCCCCC
CSc1ccc(Oc2ccc(S(N)(=O)=O)cc2CN(C)C)cc1C
O=C1OC(c2ccc(O)cc2)(c2ccc(O)cc2)c2ccccc21
NCCOCCOCCN
O=C(Oc1ccccc1)c1cccc(C(=O)Oc2ccccc2)c1
Cc1cc(SC2=C(O)C[C@@](CCc3ccc(N)cc3)(C(C)C)OC2=O)c(C(C)(C)C)cc1CO
Cc1c(C)c2c(c(C)c1O)CCC(C)(COc1ccc(CC3SC(=O)NC3=O)cc1)O2 (stereo not given)
CCC(C)N(C)C(=O)c1cc2ccccc2c(-c2ccccc2Cl)n1 (stereo not given)
Cc1ccc(-c2cc(C(F)(F)F)nn2-c2ccc(S(N)(=O)=O)cc2)cc1
CCCCCCCCCC[N+](C)(C)[O-]
O=Cc1ccccc1C=O
CC(C)OC(=O)C(C)(C)Oc1ccc(C(=O)c2ccc(Cl)cc2)cc1
CCOCCOCCO
CCN(CC)CCOc1ccc(C(=C(Cl)c2ccccc2)c2ccccc2)cc1

AC50, active:
C#CC(O)C(CC)CCCC (stereo not given) 14.8 µM
